Reference: PubChem BioAssay (NCI)
About 79,000 compounds went through this panel and 15% of them were active in at least one assay; those are over-represented in the sample as a whole. No stated cut-off is given here; in the data, active means growth inhibition above about 70%; inactive means the rest.

Columns and labels:
[1] = NCI Yeast Anticancer Drug Screen. Data for the rad50 strain (AID 155);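 further: 0% = growth of vehicle-only cultures of the same strain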; conditions: S. cerevisiae rad50 strain growth inhibition; at 50.0 µM; hits give high values
How it was run: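 DNA repair mutant yeast, compound exposure, growth read-out; inhibition is taken relative to vehicle.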

[2] = NCI Yeast Anticancer Drug Screen. Data for the mec2-1 strain (AID 157); conditions: S. cerevisiae mec2-1 strain, at 50.0 µM, hits give high values
How it was run: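 Vehicle-treated cultures served as reference for growth inhibition of compound-exposed mec2-1 yeast.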

[3] = NCI Yeast Anticancer Drug Screen. Data for the sgs1 mgt1 strain (AID 161);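 further: 0% = growth of cultures given vehicle only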; conditions: S. cerevisiae sgs1 mgt1 strain, at 50.0 µM, hits give high values
How it was run: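 Test agents were incubated with a DNA-repair-mutant yeast strain. Growth was then read and compared against vehicle-treated controls.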

[4] = NCI Yeast Anticancer Drug Screen. Data for the cln2 rad14 strain (AID 165);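 further: 0% = growth equal to vehicle treated cultures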; conditions: S. cerevisiae cln2 rad14 strain, at 50.0 µM, hits give high values
How it was run: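 Each compound was tested on cln2 rad14 yeast. Inhibition of growth was calculated against vehicle-exposed controls.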

[5] = NCI Yeast Anticancer Drug Screen. Data for the bub3 strain (AID 167); conditions: S. cerevisiae bub3 mutant strain, at 50.0 µM, hits give high values
How it was run: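 In this screen, a yeast mutant lacking normal mitotic checkpoint function is challenged with compound. Relative growth versus vehicle gives the inhibition value.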

[6] = NCI Yeast Anticancer Drug Screen. Data for the mlh1 rad18 strain (AID 175); conditions: S. cerevisiae mlh1 rad18 strain growth inhibition; at 50.0 µM; hits give high values
How it was run: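 Vehicle-treated cultures served as the reference for growth inhibition in a yeast strain carrying DNA damage repair alterations exposed to each compound.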

Measured: growth inhibition

Cc1ccc2c(c1)-c1cc(C)ccc1C2
inactive: [1] 29.1% | [2] 19.9% | [3] 16.4% | [4] 15% | [5] 29.4% | [6] -1.35%

Cc1ccc(S(=O)(=O)NNc2nc(N3CCCCC3)nc(N3CCCCC3)n2)cc1
inactive: [1] -1.25% | [2] -2.4% | [3] 8.2% | [4] -17.9% | [5] -4.85% | [6] 19.6%

Cc1nc(Nc2ccccc2)c(C#N)c(=O)[nH]1
inactive: [1] -19.6% | [2] -16.4% | [3] -15.6% | [4] -10.1% | [5] -2.95% | [6] -7.05%

O=C(NNC(=O)c1ccccc1Br)c1ccccc1
inactive: [1] -17.6% | [2] -45% | [3] -5.4% | [4] 3.45% | [5] -21.5% | [6] -23.6%

O=C(C(c1ccccc1)C(F)(F)F)N1CCCC1 (configuration not stated)
inactive: [1] 7.4% | [2] -7.8% | [3] 5.05% | [4] -13.3% | [5] 13.8% | [6] 0.6%

O=P(O)(O)c1ccc(I)cc1
inactive: [1] 10.5% | [2] -30.6% | [3] -12.4% | [4] 0.75% | [5] -20.3% | [6] -5.9%

Oc1ccccc1-c1nnc2n1N=C(c1ccc(-c3ccccc3)cc1)CS2
inactive: [1] 32.5% | [2] -12.3% | [3] 23.4% | [4] 20.3% | [5] -6.95% | [6] 7.55%

CCCCCC(=O)OCCOC
inactive: [1] -3.4% | [2] -15.2% | [3] -8.45% | [4] -46% | [5] -38.1% | [6] -13.7%

CC(=C/c1ccccc1)/C=C1/NC(=S)N(CN2CCCCCC2)C1=O
inactive: [1] 5.15% | [2] -22.1% | [3] 19.9% | [4] -10.2% | [5] -9.75% | [6] -14.8%

Cc1c([N+](=O)[O-])cc(C(C)(C)C)c(OC(=S)N(C)C)c1[N+](=O)[O-]
inactive: [1] 26.9% | [2] 23.4% | [3] -1.75% | [4] 18% | [5] 14.7% | [6] 0.7%

C[Si](C)(C)OC=C1CCCCC1
inactive: [1] 12.1% | [2] -3.95% | [3] -3.55% | [4] -29.2% | [5] -21.4% | [6] 9.7%

CC1=CC(C)(C)Nc2ccccc21
inactive: [1] -0.25% | [2] -5.6% | [3] -8.95% | [4] -3.95% | [5] 6.95% | [6] 8.45%

CC1CCCCC12OCCO2 (configuration not stated)
inactive: [1] -13.9% | [2] -31.4% | [3] 3.3% | [4] 1.75% | [5] -20.3% | [6] -3.75%

OCC1(F)CC1(c1ccccc1)c1ccccc1 (configuration not stated)
inactive: [1] 0.45% | [2] -2.85% | [3] 7.45% | [4] 12.7% | [5] -13.4% | [6] -22.6%

Cc1cccc2nnc(CCCc3nnc4cccc(C)n34)n12
inactive: [1] -0.85% | [2] 1.85% | [3] -22.1% | [4] -34.4% | [5] -8.8% | [6] -6.3%

O=c1ccc2c(O)c([N+](=O)[O-])cc([N+](=O)[O-])c2[nH]1
inactive: [1] 10% | [2] -15.7% | [3] 3.15% | [4] 8.85% | [5] 6.3% | [6] 20.2%

O=C1C[C@@]23CCC4(CC2=CCC[C@H]3O1)OCCO4
inactive: [1] -16.9% | [2] -19.6% | [3] 3.2% | [4] 14.7% | [5] 17.5% | [6] -12.3%

CN(C)c1ccc(C=C2c3ccccc3-c3ccccc32)cc1
inactive: [1] -10.8% | [2] -1.35% | [3] 7.75% | [4] -80.9% | [5] 0.9% | [6] 9.1%

Cc1ccc(NC(=O)CCC(=O)C2CC(=O)CCC2=O)cc1C (configuration not stated)
inactive: [1] -22.6% | [2] -14.8% | [3] -0.7% | [4] 5.75% | [5] 6.4% | [6] -9.9%

N#C/C(=C\c1ccccc1Cl)C(=O)c1ccccc1
inactive: [1] 11.4% | [2] 11.8% | [3] -5.9% | [4] 9.9% | [5] 18.9% | [6] 32.4%

C#Cc1c(C)c(/C=C/C(C)=C/C=C/C(C)=C/C(=O)OC)n(C)c1C
inactive: [1] 12.2% | [2] 4.7% | [3] 20.3% | [4] 10.8% | [5] 23.6% | [6] 23.4%

Oc1ccc(O)c(-n2cccn2)c1-n1cccn1
inactive: [1] -0.85% | [2] -4.55% | [3] -1.6% | [4] 6.3% | [5] 0% | [6] -2.75%

COc1cc2c(cc1OC)C(c1ccccc1[N+](=O)[O-])=NCC2
inactive: [1] 0.2% | [2] -0.8% | [3] 29.7% | [4] 11.7% | [5] 22.5% | [6] 15.2%

OC(NN=C1CCCC1)(C(F)(F)Cl)C(F)(F)Cl
inactive: [1] -12.9% | [2] -19.9% | [3] -4.45% | [4] -25.3% | [5] -14.2% | [6] 9.15%

O=C(O)CS(=O)(=O)c1nc2ccccc2[nH]1
inactive: [1] -27.3% | [2] 20.6% | [3] -7.75% | [4] -57.6% | [5] 10.8% | [6] -14.8%

CCCC(C)C(O)C(C)C (configuration not stated)
inactive: [1] 1.25% | [2] -19.8% | [3] -5.1% | [4] 3.6% | [5] 8.7% | [6] -18.7%

O=C(O)C1CCCCN1/N=C/c1ccccc1 (configuration not stated)
inactive: [1] 15.8% | [2] 6.8% | [3] -1.65% | [4] -13.6% | [5] -30.8% | [6] 21.9%

C1CC2N=NC1C21CC1.[Cl][Cu][Cl]
inactive: [1] 1.2% | [2] 1.7% | [3] -3.75% | [4] -8.15% | [5] 8.7% | [6] -10%

CCCOC(=O)CCCC1=NC2=CC=CC3=NC(C)=NC(=N1)N23
inactive: [1] -10.3% | [2] -3.4% | [3] -7.45% | [4] -45.1% | [5] -38.1% | [6] -7.45%

CCCC(=O)Oc1ccccc1C1CCCCC1
inactive: [1] 15.9% | [2] 23.8% | [3] 12.3% | [4] 21.3% | [5] 7.35% | [6] 3.45%

CN(C)C(=O)c1ccc(-c2ccccc2)cc1O
inactive: [1] -10.3% | [2] 20.2% | [3] 0.05% | [4] -18.1% | [5] -10.1% | [6] -4.65%

CN(C)CCC(=O)C(=Cc1ccc(O)cc1)C(=O)CCN(C)C
inactive: [1] -35.2% | [2] -38.1% | [3] -2.4% | [4] -3.5% | [5] 7.1% | [6] -39.5%

CC12CCC=CC1=CC(=O)CC2 (configuration not stated)
inactive: [1] 1.35% | [2] 16.5% | [3] 1.05% | [4] 4.65% | [5] -6.8% | [6] 32.9%

CCOC(=O)C(=O)C1CCCC1=O (configuration not stated)
inactive: [1] -6.9% | [2] -6.65% | [3] 2.25% | [4] -0.7% | [5] 1.7% | [6] -0.6%

O=C1CSC(c2cccnc2)N1CCN1C(=O)CSC1c1cccnc1 (configuration not stated)
inactive: [1] 3.75% | [2] 4.15% | [3] -11.5% | [4] -2.4% | [5] -1.6% | [6] 19.4%

C=CCOC(=O)c1ccco1
inactive: [1] 5.6% | [2] -6.3% | [3] 2.35% | [4] -1.4% | [5] 0.45% | [6] 2.05%

c1ccc(CN2COc3c(ccc4c5c(ccc34)CN(Cc3ccccc3)CO5)C2)cc1
inactive: [1] 5% | [2] -10.4% | [3] -37.5% | [4] -14.1% | [5] -19.9% | [6] -9.15%
